Reference: PubChem BioAssay (NCI)
Where “and” joins values, the source holds several entries; their conditions need not be identical. Identical values can stand only once. The panel holds about 83,000 compounds, 20% with a hit somewhere; the sample as a whole holds those more often.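 Assay: single dose, 48 h. Readout: percent growth (0 = no net growth; negative = cell death). Active: <10.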 Calls of active or inactive are those of the source.

Columns and labels:
Test in all cases: NCI-60 one-dose screen, 48 h (100 = growth as untreated, 0 = no growth, -100 = all killed)
Details in all cases: 10 µM unless noted
SR leukemia = system: SR leukemia
RPMI-8226 leukemia = system: RPMI-8226 leukemia
OVCAR-8 ovarian = system: OVCAR-8 ovarian
OVCAR-4 ovarian = system: OVCAR-4 ovarian
IGROV1 ovarian = system: IGROV1 ovarian
OVCAR-3 ovarian = system: OVCAR-3 ovarian
HS 578T breast = system: HS 578T breast
NCI/ADR-RES ovarian = system: NCI/ADR-RES ovarian
SK-OV-3 ovarian = system: SK-OV-3 ovarian
OVCAR-5 ovarian = system: OVCAR-5 ovarian

Measured: growth

N#Cc1ccc([N+](=O)[O-])o1
inactive: SR leukemia 104% | RPMI-8226 leukemia 107% | OVCAR-8 ovarian 89.9% | OVCAR-4 ovarian 107% | IGROV1 ovarian 109% | OVCAR-3 ovarian 118% | HS 578T breast 100% | NCI/ADR-RES ovarian 114%

O=C1C2=C(Nc3cc([N+](=O)[O-])ccc3N2)OC1c1c2ccccc2cc2ccccc12 (centres undefined)
inactive: SR leukemia 23.5% | RPMI-8226 leukemia 15% | OVCAR-8 ovarian 47.5% | OVCAR-4 ovarian 50% | SK-OV-3 ovarian 104% | IGROV1 ovarian 52.3% | OVCAR-3 ovarian 69.4% | HS 578T breast 73.6% | NCI/ADR-RES ovarian 38.3%

CC(C)c1ccc2nc3ccc(C(=O)NCCN4CCN(c5ccccc5)CC4)cn3c(=O)c2c1
inactive: SR leukemia 51.7% | RPMI-8226 leukemia 20.5% | OVCAR-8 ovarian 46.8% | OVCAR-4 ovarian 63.9% | SK-OV-3 ovarian 93.4% | IGROV1 ovarian 78.7% | OVCAR-3 ovarian 77.5% | HS 578T breast 59.2% | NCI/ADR-RES ovarian 32.2%

Cc1cc2nc(CS)[nH]c2cc1C
inactive: SR leukemia 45.9% | RPMI-8226 leukemia 28.7% | OVCAR-8 ovarian 96.5% | OVCAR-4 ovarian 85.5% | SK-OV-3 ovarian 87.1% | IGROV1 ovarian 74.5% | OVCAR-3 ovarian 82.6% | HS 578T breast 103% | NCI/ADR-RES ovarian 95.7%

NC(=S)N/N=C/c1ccc(Cl)s1
inactive: SR leukemia 95.6% | RPMI-8226 leukemia 100% | OVCAR-5 ovarian 111% | OVCAR-4 ovarian 109% | SK-OV-3 ovarian 109% | IGROV1 ovarian 106% | OVCAR-3 ovarian 105% | HS 578T breast 103% | NCI/ADR-RES ovarian 108%

Oc1c(Br)c(Br)c(O)c(Br)c1Br
inactive: SR leukemia 63.2% | RPMI-8226 leukemia 104% | OVCAR-5 ovarian 129% | OVCAR-4 ovarian 68.7% | SK-OV-3 ovarian 156% | IGROV1 ovarian 115% | HS 578T breast 144% | NCI/ADR-RES ovarian 102%
active: OVCAR-3 ovarian 5.11%

CN(C)c1ccc(/C=N/N=C(\C#N)[S][Sn]([Cl])([c]2ccccc2)[c]2ccccc2)cc1
inactive: OVCAR-8 ovarian 60.6% | OVCAR-4 ovarian 28.1% | SK-OV-3 ovarian 99.7% | IGROV1 ovarian 43% | HS 578T breast 61.7% | NCI/ADR-RES ovarian 66.9%
active: SR leukemia 5.61% | RPMI-8226 leukemia -13.8% | OVCAR-3 ovarian -80.1%

O=C1c2cccnc2-c2nccc3c2c1nc1cc(Br)ccc13
-38.2% (active) and 17.6% (inactive): SR leukemia
active: RPMI-8226 leukemia -49.7% and -22.2% | OVCAR-8 ovarian -41.9% | OVCAR-4 ovarian -54.2% and -85.3% | SK-OV-3 ovarian -10.1% and -96% | IGROV1 ovarian -77.6% and -77.5% | OVCAR-3 ovarian -83.1% and -95.4% | HS 578T breast -74% and -32.9% | NCI/ADR-RES ovarian -50.7% and -38.1%

N#CC1C(=O)SC2c3ccccc3C(=O)c3ccccc3C12 (centres undefined)
inactive: SR leukemia 90.1% | RPMI-8226 leukemia 94.6% | OVCAR-8 ovarian 99% | OVCAR-4 ovarian 99.1% | SK-OV-3 ovarian 98.2% | OVCAR-3 ovarian 109% | HS 578T breast 96.2% | NCI/ADR-RES ovarian 104%
